JMJD2A Tudor inh: JMJD2A Tudor domain (human) inhibition; Potency, µM (highest dose often 114 µM), most hits filed as inhibitors; actives 4.4% (n = 390,000); AlphaScreen JMJD2A-Tudor / H3K4me3 peptide binding; AID 504339; O75164; further: nearly all actives have a fitted effect of over 50% in size
G9a block: inhibitors of human histone lysine methyltransferase G9a. Q96KQ7. AID 504332. actives 8.8% (n = 350,000). G9a H3K9 monomethylation, AlphaScreen, 2 h. Potency, µM (top dose mostly 102 µM), hits mostly inhibitors; further: nearly all actives have a fitted effect of over 75% in size
Target sequence (Q96KQ7 913-1193 limits assumed): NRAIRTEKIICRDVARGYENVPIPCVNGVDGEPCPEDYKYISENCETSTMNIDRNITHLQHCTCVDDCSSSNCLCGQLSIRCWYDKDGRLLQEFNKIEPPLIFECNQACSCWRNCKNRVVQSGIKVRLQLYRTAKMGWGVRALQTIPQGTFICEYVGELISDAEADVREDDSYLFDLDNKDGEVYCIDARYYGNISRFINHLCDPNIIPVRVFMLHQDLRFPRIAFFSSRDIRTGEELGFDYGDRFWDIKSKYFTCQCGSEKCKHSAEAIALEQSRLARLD
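AlphaScreen detection with an anti-monomethyl H3K9 antibody quantified product after a 2 h room-temperature reaction containing 500 nM biotinylated H3K9 peptide, 20 µM SAM and 20 nM enzyme, which had been preincubated 15 min with compound.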
HP1b binding inh: blocks HP1-beta chromodomain binding to methylated histone tails | P83916 | AlphaScreen HP1-beta / biotin-H3K9me3 peptide binding | Potency, µM (series often up to 114 µM), hits mostly inhibitors | actives 0.56% (n = 390,000); further: nearly all actives have a fitted effect of over 70% in size
Target sequence (P83916 whole entry, looked up): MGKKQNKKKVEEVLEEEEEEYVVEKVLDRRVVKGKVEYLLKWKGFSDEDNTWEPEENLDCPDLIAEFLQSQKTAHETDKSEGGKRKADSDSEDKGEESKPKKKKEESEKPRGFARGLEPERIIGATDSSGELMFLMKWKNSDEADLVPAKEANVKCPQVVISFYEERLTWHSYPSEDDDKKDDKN
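HP1-beta protein (50 nM final) preincubated 30 min at room temperature with biotinylated H3(1-18)K9me3 peptide (50 nM) in PBS pH 7.4, 0.01% Tween-20, then compound added for 30 min. AlphaScreen streptavidin donor/nickel chelate acceptor beads (10 ug/mL final), 30 min dark, luminescence read.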
BAZ2B block: inhibitors of human BAZ2B bromodomain; Q9UIF8; AlphaScreen BAZ2B-H3K14Ac peptide displacement; Potency, µM (series often up to 114 µM), most hits filed as inhibitors; actives 4.4% (n = 360,000); AID 504333; further: nearly all actives have a fitted effect of over 60% in size
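In this displacement format the biotinylated H3(5-23) peptide acetylated at Lys14 serves as ligand at 50 nM, with BAZ2B at 50 nM in PBS pH 7.4 containing 0.01% Tween-20. Donor and acceptor beads are 10 ug/mL final.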
L3MBTL1 inh: blocks human L3MBTL1 | Potency, µM (highest dose often 57.1 µM), hits mostly inhibitors | AlphaScreen L3MBTL1–H3K9me1 peptide binding | actives 0.66% (n = 230,000); further: nearly all actives have a fitted effect of over 60% in size
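AlphaScreen assay: L3MBTL1 (50 nM final) was preincubated 30 min at room temperature with biotinylated H3(1-15)K9me1 peptide (75 nM final), then 30 min with library compounds; streptavidin donor and nickel chelate acceptor beads (10 ug/mL final) added, 30 min dark.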
Large screens that a line does not name were inactive. Most compounds without a hit are left out; they make up all but 11% or so of the library. The call rests on the fitted dose curve; in most records, active means well fitted inhibition curve with a large enough effect; inconclusive means small, poorly fitted or top-dose-only effect; inactive means no such curve, though single readings can be large or run the other way.

Nc1c2c(nc3ccccc13)CCCC2	none
COc1cc(NC(=O)c2ccccc2)c(OC)cc1NC(=O)CN1C(=O)N(C)C2(CCCCC2)C1=O	JMJD2A Tudor inh inconclusive, G9a block 79.4µM, BAZ2B block inconclusive
Cc1ccc(NC(=O)CSC2=C(C#N)C(c3ccc4c(c3)OCO4)C3=C(CCCC3=O)N2)c(C)c1 (stereo unspecified)	G9a block 50µM
O=C(O)CCN1C(=O)/C(=C/c2ccc(-c3nc4ccccc4s3)o2)SC1=S	JMJD2A Tudor inh 6.31µM, G9a block inconclusive, HP1b binding inh inconclusive, BAZ2B block 3.55µM
O=C(Nc1ccc2c(c1)OCCO2)c1coc2ccccc2c1=O	JMJD2A Tudor inh 28µM
COCCNC(=O)c1nn(-c2ccc(C)cc2)c(=O)n(C)c1=O	none (no result: L3MBTL1 inh)
COc1ccc2c(CNCCc3ccco3)c(C(=O)O)n(Cc3ccc(F)cc3)c2c1	none (no result: L3MBTL1 inh)
O=S(=O)(c1ccc2nc(Cl)c(Cl)nc2c1)N1CCN(S(=O)(=O)c2c(F)cccc2F)CC1	none (no result: G9a block, HP1b binding inh, BAZ2B block, L3MBTL1 inh)
CCSc1nnc(NC(=O)c2cnccn2)s1	JMJD2A Tudor inh 79µM
COc1ccc(-c2cc(=O)oc3cc(OC(C)C(=O)O)ccc23)cc1 (stereo unspecified)	none
C=CCNC(=S)NNC(=O)COc1cccc(Cl)c1	G9a block 25.1µM
CCCCC(=Nc1ccc(N)cc1)C1=C(O)C(C(=O)OC)C(C)(C)CC1=O (stereo unspecified)	JMJD2A Tudor inh inconclusive, G9a block 1µM, BAZ2B block 56µM (no result: L3MBTL1 inh)
Cc1ccc(N(O)C(=O)NCCCCNC(=O)N(O)c2ccc(C)cc2)cc1	JMJD2A Tudor inh inconclusive, G9a block 79µM (no result: L3MBTL1 inh)
O=C(Nc1ccc(F)cc1F)c1ccc2c(c1)CCN2S(=O)(=O)c1ccc(Cl)cc1	none (no result: L3MBTL1 inh)
Cc1ccc(NC(=O)CN2C(=O)/C(=C3\SC(=S)N(C4CCS(=O)(=O)C4)C3=O)c3ccccc32)cc1 (stereo unspecified)	G9a block 50µM
COc1cccc2cc(C(=O)C3=C(O)C(=O)N(CCN4CCOCC4)C3c3ccc(Cl)cc3)oc12 (stereo unspecified)	none (no result: G9a block)
Cc1ccc(SCc2cc(=O)c3c(=O)n(-c4ccccc4)[nH]c3[nH]2)cc1	JMJD2A Tudor inh inconclusive, G9a block 17.8µM, HP1b binding inh inconclusive, BAZ2B block 28.2µM
COc1ccc(NC(=O)CCNS(=O)(=O)c2ccccc2F)cc1S(N)(=O)=O	none (no result: L3MBTL1 inh)
CC1=C(C(=O)Nc2ccc(C)cc2C)C(c2ccc(Br)cc2)n2ncc(C(=O)Nc3cccc(C)c3)c2N1 (stereo unspecified)	none (no result: L3MBTL1 inh)
CC(Cc1n[nH]c(=S)n1N)c1ccccc1 (stereo unspecified)	JMJD2A Tudor inh 3.2µM, G9a block 7.9µM, HP1b binding inh inconclusive (no result: L3MBTL1 inh)
COc1cc(C(=O)NCC(c2ccc(N(C)C)cc2)N2CCc3ccccc32)cc(OC)c1OC (stereo unspecified)	JMJD2A Tudor inh 16µM, G9a block 18µM, HP1b binding inh inconclusive, BAZ2B block 13µM (no result: L3MBTL1 inh)
CCCC1O[C@@H]2C[C@H]3[C@@H]4CCC5=CC(=O)C=C[C@]5(C)C4[C@@H](O)C[C@]3(C)[C@]2(C(=O)CO)O1 (stereo partly specified)	none (no result: JMJD2A Tudor inh, HP1b binding inh, BAZ2B block, L3MBTL1 inh)
Cc1cc2ccccn2c1C(=O)c1nc(N2CCOCC2)ncc1Cl	JMJD2A Tudor inh inconclusive, G9a block 71µM, BAZ2B block inconclusive
COc1cc(NC(=O)c2ccc(Cl)cc2)c(OC)cc1NC(=O)CN1CCCCC1	G9a block 50.1µM, HP1b binding inh inconclusive, BAZ2B block 39.8µM
CN(C)S(=O)(=O)c1cccc(NC(=O)c2cccc(S(=O)(=O)N3CCCCC3)c2)c1	G9a block 50µM
COc1ccc(Cc2c3cc(OC)c(OC)cc3cc[n+]2C)cc1OC	JMJD2A Tudor inh 22µM, HP1b binding inh inconclusive (no result: L3MBTL1 inh)
Cc1ccc(S(=O)(=O)NC(=O)NCCCCNC(=O)NS(=O)(=O)c2ccc(C)cc2)cc1	none (no result: L3MBTL1 inh)
COc1ccc(N2C(=O)[C@H]3[C@@H](C2=O)C2c4ccccc4C=NN2[C@H]3C(=O)C(C)(C)C)cc1 (stereo partly specified)	BAZ2B block inconclusive (no result: G9a block, L3MBTL1 inh)
CCC(C)n1c(NC(=O)c2ccccc2)c(C#N)c2nc3ccccc3nc21 (stereo unspecified)	L3MBTL1 inh 6.31µM
COCC(C)OC(=O)C(C#N)c1nc2ccccc2nc1N1CCN(Cc2ccccc2)CC1 (stereo unspecified)	G9a block 45µM, BAZ2B block inconclusive
O=C1c2cccc3c2[C@@H](CCC3)CN1[C@@H]1CN2CCC1CC2	none (no result: JMJD2A Tudor inh, HP1b binding inh, BAZ2B block, L3MBTL1 inh)
COc1ccc(C2c3c(-c4ccccc4O)n[nH]c3C(=O)N2Cc2ccco2)cc1 (stereo unspecified)	JMJD2A Tudor inh inconclusive, BAZ2B block 35µM (no result: L3MBTL1 inh)
CS(=O)(=O)c1ccc(-c2nnc(NC(=O)c3ccc(S(=O)(=O)N4CCCC4)cc3)o2)cc1	BAZ2B block inconclusive
Cc1cc([N+](=O)[O-])cnc1N1CCOCC1	none
CCOC(=O)c1oc2ccc(S(=O)(=O)n3nc(-c4cc(OC)cc(OC)c4)cc3N)cc2c1C	none (no result: L3MBTL1 inh)
CC(C)CN(C(=O)COC(=O)c1ccc2c(c1)NC(=O)CS2)C1CCS(=O)(=O)C1 (stereo unspecified)	G9a block inconclusive, HP1b binding inh inconclusive
COc1ccccc1-c1cc(C(=O)NCCN2CCOCC2)no1	none

Screens (PubChem)
